Assay results: ChEMBL document CHEMBL4296182, “CO-ADD screening of NIH NCI Diversity Set V”
For part of these data: Potency and affinity values are given separately.

What was measured:
Staphylococcus aureus = test: Antibacterial activity against Staphylococcus aureus MRSA ATCC 43300 (CO-ADD:GP_020); MIC in CAMBH media using NBS plates, by Resazurin F(560/590); assay type: functional; details: Concentration 20 uM, ASSAY_TEST Inhibition of Bacterial Growth, detection method Resazurin, Fluorescence (ex560/em590), MEDIA CAMHB, plate type 384well, CORNING #3640, time 18 hr
Acinetobacter baumannii = test: Antibacterial activity against Acinetobacter baumannii ATCC 19606 (CO-ADD:GN_034); MIC in CAMBH media using NBS plates, by Resazurin F(560/590); assay type: functional; details: Concentration 20 uM, ASSAY_TEST Inhibition of Bacterial Growth, detection method Resazurin, Fluorescence (ex560/em590), MEDIA CAMHB, plate type 384well, CORNING #3640, time 18 hr
Escherichia coli = test: Antibacterial activity against Escherichia coli ATCC 25922 (CO-ADD:GN_001); MIC in CAMBH media using NBS plates, by Resazurin F(560/590); assay type: functional; details: Concentration 20 uM, ASSAY_TEST Inhibition of Bacterial Growth, detection method Resazurin, Fluorescence (ex560/em590), MEDIA CAMHB, plate type 384well, CORNING #3640, time 18 hr
Klebsiella pneumoniae = details: Concentration 20 uM; ASSAY_TEST Inhibition of Bacterial Growth; detection method Absorption (OD600); MEDIA CAMHB; plate type 384well; NBS; CORNING #3640; time 18 hr
Candida albicans = details: 20 µM
Cryptococcus neoformans = details: Concentration 20 uM; ASSAY_TEST Inhibition of Fungal Growth; detection method Resazurin; Absorption (OD600-OD570); plate type 384well; NBS; CORNING #3640

SMILES | Inhibition (Staphylococcus aureus) | Inhibition (Acinetobacter baumannii) | Inhibition (Escherichia coli) | Inhibition (Klebsiella pneumoniae) | Inhibition (Candida albicans) | Inhibition (Cryptococcus neoformans)
Cc1c(C(=O)c2ccccc2)c2ccccc2n1C | 14.29% | -0.59% | 13.79% | 4.42% | 1.53% | -16.28%
C/C=C(/C)C(=O)O[C@H]1CCN2CC=C(COC(=O)[C@@](O)([C@H](C)OC)C(C)(C)O)[C@H]12 | 10.77% | -8.86% | 10.49% | 12.46% | -1.68% | -5.72%
COc1ccc(C2=CC(c3ccc(OC)c(OC)c3)c3c(c4ccccc4oc3=O)O2)cc1OC (centres undefined) | 20.66% | -10.24% | 10.7% | 7.71% | 5.25% | -11.5%
CN1CCN(c2nc(N)cc(O)n2)CC1 | -8.8% | 13.73% | 3.5% | 7.87% | 7.43% | -4.09%
